Source: PubChem BioAssay (several laboratories)
Only some compounds are listed: those with a hit (about 1.5% of all), similar ones and a draw of the others.
MCL1 BIM primary: MCL1-BIM-BH3 interaction inhibition (human). Q07820. GST-MCL1 / FITC-Bim-BH3 fluorescence polarization. inhibition, % at 10.9 µM. 320,000 tested, 0.68% active. AID 2057;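 active = inhibition above the mean inhibition of all tested compounds plus 3 SD, set per campaign, cut at about 40% in these data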;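 note: 0% = DMSO wells and 100% = unlabeled Bim-BH3 peptide control; higher means more loss of mP so more displacement of Bim peptide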
GLD-1 RNA inh: GLD-1-TGE RNA interaction inhibition (C. elegans); purified GLD-1 + fluorescein TGE RNA, fluorescence polarization; inhibition, % at 5.96 µM; Q17339; 320,000 tested, 0.44% active; AID 2280;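 active = percent inhibition above a per-plate cutoff, the plate mean of test compounds plus 3 SD, cut at about 30% in these data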;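 note: 0% = DMSO wells with GLD-1 and probe and 100% = wells lacking GLD-1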
eLon inh: inhibits E. coli Lon protease | 360,000 tested, 0.42% active | inhibition, % at 7.94 µM | P0A9M0 | AID 602123 | purified E. coli Lon protease, fluorescence polarization; in the data active = inhibition above about 13%, passing the limit was not always enough;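 note: 0% = enzyme with probe and DMSO and 100% = no enzyme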
EBV gp42 inh: inhibitors of Epstein-Barr virus glycoprotein 42; Q1HVG2; Fluorescence polarization binding assay, mP read-out; inhibition, % (tested at 21.74 µM); 220,000 tested, 0.42% active; in the data active = inhibition above about 50%
Target sequence (Q1HVG2 whole entry, looked up): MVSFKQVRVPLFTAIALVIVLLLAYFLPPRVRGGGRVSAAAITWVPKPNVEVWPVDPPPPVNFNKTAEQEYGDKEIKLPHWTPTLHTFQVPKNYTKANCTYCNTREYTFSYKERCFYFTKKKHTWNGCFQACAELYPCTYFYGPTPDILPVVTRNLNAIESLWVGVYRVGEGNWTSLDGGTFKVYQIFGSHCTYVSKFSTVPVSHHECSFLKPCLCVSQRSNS
Bcl-xL primary: blocks human Bcl-xL binding to Bim BH3 peptide; GST-Bcl-xL / FITC-Bim BH3 peptide fluorescence polarization; inhibition, % at 10.9 µM; 320,000 tested, 0.7% active; AID 2129;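 active = inhibition above the mean of all tested compounds plus 3 SD, cutoff set per campaign, cut at about 30% in these data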;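 note: 0% = DMSO wells and 100% = unlabeled Bim-BH3 peptide competitor; inhibitors lower millipolarization by displacing the labeled peptide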
Target sequence (Q07817 whole entry, looked up): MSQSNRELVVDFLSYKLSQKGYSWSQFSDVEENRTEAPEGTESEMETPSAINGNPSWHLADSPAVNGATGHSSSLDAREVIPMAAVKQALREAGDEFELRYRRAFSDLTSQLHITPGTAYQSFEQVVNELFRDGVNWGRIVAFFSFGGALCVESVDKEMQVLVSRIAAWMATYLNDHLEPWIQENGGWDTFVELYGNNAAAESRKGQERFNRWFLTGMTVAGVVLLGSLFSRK
MEX-5 binding: C. elegans MEX-5 TCR-2 RNA binding activity. Q9XUB2. MEX-5/FITC-TCR2 RNA binding, fluorescence polarization; active compounds read low. activity score (negative = inhibition of binding), % at 10 µM. 300,000 tested, 0.38% active. AID 1832;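 active = inhibition past about -25% in most replicates, and total fluorescence under double the plate's negative control median, limit read from the data; inconclusive = replicates evenly split on the limit, or fluorescence at least double controls; inactive = too little inhibition in most replicates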;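 note: 0% = DMSO and -100% = 5 µM competing unlabeled TCR2 RNA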
The depositor's hits bear a star.

`Cc1ccc(NC(=O)/C(C#N)=C/c2ccc(C)s2)c(C)c1` gave MCL1 BIM primary 41*, GLD-1 RNA inh 6, eLon inh -9, EBV gp42 inh -54, Bcl-xL primary 48* and MEX-5 binding -54*.
Screening COc1ccc(C(=O)Nc2ccc(S(=O)(=O)Nc3nccc(C)n3)cc2)cc1 returned MCL1 BIM primary 10, GLD-1 RNA inh -3, eLon inh -7, Bcl-xL primary 11 and MEX-5 binding 0.
Screening O=C1CC2(CCCCC2)CC(=O)N1CCc1ccccc1 returned eLon inh -2.
`CC1=CC(=C(C#N)c2nc3ccccc3s2)C=C(C)N1c1ccc(F)cc1` gave MCL1 BIM primary -8, GLD-1 RNA inh 3, eLon inh -3, EBV gp42 inh 180*, Bcl-xL primary 6 and MEX-5 binding 2.
For COC(=O)c1cc(NC(=O)c2ccccc2)c(=O)oc1/C=C/Nc1ccc(Oc2ccccc2)cc1 the results were eLon inh -205, EBV gp42 inh 186* and MEX-5 binding -9.
Screening O=C(O)C1=CC(=C(c2ccc(O)c(C(=O)O)c2)c2ccc(O)c(C(=O)O)c2)C=CC1=O returned MCL1 BIM primary 108*, GLD-1 RNA inh 92* and Bcl-xL primary 76*.
O=C(CN1C(=O)S/C(=C\c2ccccc2)C1=O)NNC(=O)c1ccccc1O was read as MCL1 BIM primary 10, GLD-1 RNA inh 3, eLon inh 15, EBV gp42 inh 2, Bcl-xL primary 5 and MEX-5 binding -2.
Screening CN(C)c1ccc(/C=C/c2cccc[n+]2[O-])cc1 returned MCL1 BIM primary 19, GLD-1 RNA inh -2, eLon inh -64, EBV gp42 inh -22, Bcl-xL primary 31* and MEX-5 binding 2.
For O=C1NC(Cc2ccccc2)c2nc3ccc(Cl)cc3c(=O)n2-c2ncccc21 (stereo unspecified) the results were eLon inh -4.
`Cc1nnsc1C(=O)N/N=C/c1ccc2ccccc2c1O` gave MCL1 BIM primary 84*, GLD-1 RNA inh -57, eLon inh -88, EBV gp42 inh -109, Bcl-xL primary 75* and MEX-5 binding -2.
For N#Cc1c(-c2ccco2)cc(-c2ccccc2)[nH]c1=O the results were MCL1 BIM primary 33, GLD-1 RNA inh 21, eLon inh -8, EBV gp42 inh -9, Bcl-xL primary 34* and MEX-5 binding -7.
For CCN1CCN(Cc2ccc(NC(=O)c3ccc(C)c(/C=C/c4cnc(Nc5cc(N6CCNCC6)nc(C)n5)cn4)c3)cc2C(F)(F)F)CC1 the results were MCL1 BIM primary 17, GLD-1 RNA inh -148, eLon inh -151, Bcl-xL primary 38* and MEX-5 binding 27.
Cc1cccc(-n2cnc3c(c2=O)c2nc4ccccc4nc2n3Cc2ccco2)c1 was read as MCL1 BIM primary 18, GLD-1 RNA inh -3, eLon inh -5, Bcl-xL primary 11 and MEX-5 binding -2.
Cc1ccc(Cl)cc1NC(=O)c1cc2ccccc2cc1O was read as MCL1 BIM primary -3, GLD-1 RNA inh 0, eLon inh -2, EBV gp42 inh -14, Bcl-xL primary 1 and MEX-5 binding 0.
CC1=C(C(=O)OCc2ccccc2)C(c2ccccc2[N+](=O)[O-])NC(=O)N1C (stereo unspecified) was read as MCL1 BIM primary 19, GLD-1 RNA inh 10, eLon inh 3, Bcl-xL primary 12 and MEX-5 binding -39*.
`CC(C)CNC(=S)N1CCC(C(=O)c2ccc3c(c2)OCCO3)CC1` gave MCL1 BIM primary 7, GLD-1 RNA inh 4, eLon inh 5, EBV gp42 inh -3, Bcl-xL primary 6 and MEX-5 binding -1.
Screening Cc1cccc(C)c1NC(=O)CN1CCN(C(=O)c2cc(C3CC3)nn2-c2ccccc2)CC1 returned eLon inh -1.
`Nc1cc(N)c(OCC(F)(F)F)cc1OCC(F)(F)F` gave MCL1 BIM primary 29, GLD-1 RNA inh 30, eLon inh 10, EBV gp42 inh 7, Bcl-xL primary 39* and MEX-5 binding -1.
For Cc1nc(S/C(=C\c2ccc(-c3ccc(C(=O)O)c(Cl)c3)o2)C(=O)O)n[nH]1 the results were eLon inh -33, EBV gp42 inh -18 and MEX-5 binding -91*.
